This note sets out measurements from PubChem BioAssay (NCI).

Structures are written as SMILES. The panel holds about 83,000 compounds, 20% with a hit somewhere; the sample as a whole holds those more often.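 Single-dose data. Exposure time 48 hours. Values below 10 considered active.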 Unmarked numbers belong to inactive results. Activity calls are given as the source filed them.

For the test, the system named is EKVX NSCLC. The experiment in a line: NCI-60 one-dose screen, 48 h (100 = growth as untreated, 0 = no growth, -100 = all killed). Conditions: 10 µM unless noted. As for the experimental part: Growth inhibition of the EKVX human Non-Small Cell Lung tumor cell line is measured as a screen for anti-cancer activity. Cells are grown in 96 well plates and exposed to the test compound for 48 hours. Compounds are tested at a single concentration, which is 10^-5 M for most compounds. The reported endpoint is percent growth (GI% or GIPRCNT), where numbers from 0 - 100% represent growth inhibition, and numbers from -100% - 0 represent cell death. For example, a value of 40 represents 60% growth inhibition. A value of 0 means no net growth occurred over the course of the experiment. A value of -40 indicates 40% of cells at the beginning of the experiment died by the end of the experiment. A value of -100 means all cells are dead at the end of the experiment.
NCI-60 Human Tumor Cell Lines Screen was performed using the standard one-dose NCI protocol, which is described in more detail at https://dtp.cancer.gov/discovery_development/nci-60/default.htm.
Compounds with GIPRCNT values below 10 were considered active. Activity score was based on GIPRCNT using the following formula: […]
Score is 0 for GIPRCNT values of 100 or above, 50 for GIPRCNT values of 0, and 100 for GIPRCNT values of -100.
Take `C[N+](C)(C)Cc1cc(Cl)ccc1O`: the growth was 115%.

On to `CC[C@H](C)[C@H](NC(=O)[C@H]1CCCCN1C)C(=O)N(C)[C@H](CC(=O)c1nc(C(=O)N[C@@H](Cc2ccccc2)C[C@H](C)C(=O)O)cs1)C(C)C`, for which the growth is 91.5%.

As for `COc1cccc2c1c(C(=O)C(=O)Nc1ccn[nH]1)cn2Cc1ccc(F)cc1`, the growth is 119%.

For `CCN(CC)CCOC(=O)C(OC(C)C)(c1ccccc1)c1ccccc1`, the growth is 93.5%.

As for `CC1[C@H](C)OC(=O)CC(O)CC(O)CC(O)CCC(O)C(O)C[C@]2(O)CC(O)C(C(=O)O)C(CC(OC3O[C@H](C)[C@@H](O)[C@H](N)[C@@H]3O)/C=C/C=C/C=C/C=C/CC/C=C/C=C/[C@H](C)[C@H]1O)O2` (stereo not given in full), the growth was 104%.

Turning to `CNC(=O)Oc1ccc(C(C)(C)C)cc1OC(=O)NC`, the growth was 82.1%.

As to `Nc1c(F)cc(-c2nc3cc(F)ccc3[se]2)cc1F`, the growth was 47.6%.

In the case of `[Au+].[N-]=C=O.c1ccc(CN2[CH-]N(Cc3ccccc3)C(c3ccccc3)=C2c2ccccc2)cc1`, the growth is 86.7%.

As for `Clc1ccc2nnnn2n1`, the growth was 90%.

Consider `COC(=O)C12CC(NC(=O)c3csc([C@@H](C[C@H](C(C)C)N(C)C(=O)[C@@H](NC(=O)[C@H]4CCCCN4C)C4CC4)OC(C)=O)n3)(C1)C2`, for which the growth is 59.8%.

On to `COC(=O)C1CCC(NC(=O)c2csc([C@@H](C[C@H](C(C)C)N(C)C(=O)[C@@H](NC(=O)[C@H]3CCCCN3C)C(C)C)OC(C)=O)n2)CC1` (stereo not given in full), for which the growth was 40.8%.

Turning to `CC1(C)N=C(N)N=C(N)N1c1ccc(CCC(=O)Nc2ccc(S(=O)(=O)F)cc2)c(Cl)c1`, the growth is 55.1%.

For `CCC1CC(O)c2c(O)c3c(c(O)c2C1O)C(=O)c1cccc(O)c1C3=O` (stereo not given) (tested in a mixture with another compound), the growth was -4.25% (active).

Turning to `CC12CCC3C(C=CC4=C(N)C(=O)CCC43C)C1CCC2=O` (stereo not given), the growth is 98%.

`NC(=O)C(Br)c1ccccc1` (stereo not given): the growth is 109%.

`CCCCNC(c1ccc(Cl)cc1)C(O)c1ccc(Cl)cc1` (stereo not given): the growth is 53.9%.

For `C/C(=C\c1ccn(-c2ccccc2N)n1)[C@@H]1C[C@@H]2O[C@]2(C)CCC[C@H](C)[C@H](O)[C@@H](C)C(=O)C(C)(C)[C@@H](O)CC(=O)O1`, the growth is 44.8%.

As for `Nc1ncnc2n[nH]nc12`, the growth is 66.7%.

`CNC(=O)Oc1cccc(C(F)(F)F)c1`: the growth was 139%.

Regarding `N#C[Se]Cc1cc(-c2ccccc2)n(-c2ccc(S(N)(=O)=O)cc2)n1`, the growth was -1.91% (active).

In the case of `Fc1ccc(C2=CCNCC2)cc1`, the growth is 86.2%.

Regarding `COc1cc([N+](=O)[O-])c2nc(C)ccc2c1[N+](=O)[O-]`, the growth is 112%.

In the case of `COC(=O)[C@@]1(C)CC[C@]2(C)CC[C@]3(C)C4=CC=C5C(=CC(=O)C(O)=C5C)[C@]4(C)CC[C@@]3(C)[C@@H]2C1`, the growth was -77.8% (active).

Consider `CCCOC(=O)N[C@H]1CCc2c(Br)c(OC)c(OC)c(OC)c2-c2ccc(SC)c(=O)cc21`, for which the growth was 40.3%.

Take `COC(=O)[C@H](Cc1c[nH]c2ccccc12)NC(=O)[C@@H](OC)[C@@H]1Cc2cc3cc(OC4CC(OC5CC(O)C(O)C(C)O5)C(O)C(C)O4)c(C)c(O)c3c(O)c2C(=O)[C@H]1OC1CC(OC2CC(OC3CC(C)(O)C(O)C(C)O3)C(O)C(C)O2)C(O)C(C)O1` (stereo not given in full): the growth was 3.61% (active).

On to `CCC(O)(CN)c1ccccc1` (stereo not given), for which the growth was 98.3%.

As for `CC(C)=CCC[C@H](C(=O)O)[C@@H]1CC[C@]2(C)C3=C(CC[C@@]12C)[C@@]1(C)CC[C@H](O)C(C)(C)[C@@H]1CC3`, the growth was 95%.

`O=[N+]([O-])c1cnc[nH]1`: the growth is 109%.

As for `COc1ccc(Nc2ccnc3cc(Cl)ccc23)cc1CN(CCCl)CCCl`, the growth is -15.3% (active).

Turning to `COC(=O)[C@@H](C)C[C@H](Cc1ccc(F)cc1)NC(=O)c1csc([C@@H](C[C@H](C(C)C)N(C)C(=O)[C@@H](NC(=O)[C@H]2CCCCN2C)C(C)C)OC(C)=O)n1`, the growth is 48.7%.

For `C/C(=C\c1ccn(-c2ccc(N)c(F)c2)n1)[C@@H]1C[C@@H]2O[C@]2(C)CCC[C@H](C)[C@H](O)[C@@H](C)C(=O)C(C)(C)[C@@H](O)CC(=O)O1`, the growth is 42.2%.

As to `O=C(CC1(O)C(=O)Nc2ccc(Br)cc21)c1ccc(C(=O)NCC2CCC3(CC2)OOC2(CCCCC2)OO3)cc1` (stereo not given), the growth was -36.4% (active).

Consider `CC(=O)Oc1ccccc1C(=O)NCCC[Se]C#N`, for which the growth is 44.5%.

Turning to `Cc1cc(C)cc(Nc2nc3c(s2)CC[C@@]2(C)C3=CC[C@@H]3[C@@H]2CC[C@]2(C)C(=O)CC[C@@H]32)c1`, the growth was 89.4%.

As for `Nc1ccc2c(c1)Cc1cc(Br)ccc1-2`, the growth was 64.2%.

With `CCCCCSC1C2C(=O)C(Br)=CC13CCNc1c(O)c4c5c(c13)=[N+]2CCC=5C=N4` (stereo not given), the growth was -56.1% (active).

Consider `OCCNC(Cc1ccccc1)c1ccc2c(c1)OCO2` (stereo not given), for which the growth was 100%.

Consider `COc1cc2c(=O)n(C3CCCCCCC3)c3c4cc[nH]c4ncc3c2cc1OC`, for which the growth is 71.6%.

With `C1CCC([PH+](C2CCCCC2)C2CCCCC2[PH+](C2CCCCC2)C2CCCCC2)CC1.O=C(C1[CH-]CCCC1)C1CCCC[N-]1.[Au]` (stereo not given), the growth is -53.2% (active).

Consider `CCCCOc1ccc(C(N)Cc2ccccc2)cc1` (stereo not given), for which the growth is 91.8%.
